Test [1] in a line: liver-stage malaria parasite load reduction – cell-based, known kinase inhibitor set, luminescence, hepatoma host viability (AID 624392).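 Also: infected cells incubated roughly two days before readout.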 The note with it: Plasmodium liver stage in hepatoma cells, luciferase luminescence, concentration not given here; liver cell % of control: measured here: host liver cell viability; parasite % of control: stronger effect = lower value.
Test [2] can be described thus: altered dexamethasone sensitivity, NF-kB reporter, cell-based, luciferase, IL-1B stimulus (AID 624486).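 As to percent of negative control (+Dex): 100% = mean signal of vehicle control wells on the plate.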 The note with it: IL-1B + dexamethasone, luminescence; percent of negative control (+Dex): actives lie on both sides, concentration not given here; z-score: measured here: IL-1B alone, no Dex.
The nature of test [3]: C. elegans survival during P. aeruginosa infection – whole organism (AID 651566).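 Also: tested at 14 µM; sign flipped so higher z means a lower ratio.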 The note with it: C. elegans killed by P. aeruginosa, survival ratio.
The nature of test [4]: pro-inflammatory signaling induction in mouse macrophages – cell-based, murine, luminescence (AID 652131). The note with it: murine macrophage pro-inflammatory reporter, stronger effect = higher value.
Test [5] concerns the target Cellular tumor antigen p53 (Homo sapiens) (UniProt P04637). Kind of test: GFP-p53 level modulators in HPV16+ cells – imaging, known kinase inhibitor set, EGFP/DsRed ratio (AID 1053116).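 Also: cells exposed to compounds for 24 h at 37 °C before reading.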 As to conditions: GFP-p53 stability, stronger effect = higher value; EGFP object count: measured here: GFP-p53 positive objects count.
Test [6] in a line: inducers of IRF3 signaling, differentiated THP-1 – cell-based, PMA-stimulated THP-1, luminescence (AID 1053176). As to conditions: PMA-differentiated THP-1, IRF3 reporter luminescence; stronger effect = higher value.
The nature of test [7]: MELAS cybrid and Rieske KO viability enhancers – cell-based, MELAS cybrids, Rieske KO mouse fibroblasts, CellTiter-Glo, primary screen (AID 1508586;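 active = mean z-score across replicates of 1.96 or higher in either the MELAS or the Rieske mutant cell line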;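 also: z relative to plate mean and SD of compound and empty wells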). The note with it: low glucose.
Setting [8] is: MELAS cybrid survival, CellTiter-Glo 48 h, stronger effect = higher value.
Setting [9] is: Rieske KO mouse fibroblast survival, CellTiter-Glo 72 h.

Calls of active or inactive are those of the source. Unless noted, no rule for the calls is given here.

Sequence of Cellular tumor antigen p53 (Homo sapiens) (P04637 whole entry, looked up): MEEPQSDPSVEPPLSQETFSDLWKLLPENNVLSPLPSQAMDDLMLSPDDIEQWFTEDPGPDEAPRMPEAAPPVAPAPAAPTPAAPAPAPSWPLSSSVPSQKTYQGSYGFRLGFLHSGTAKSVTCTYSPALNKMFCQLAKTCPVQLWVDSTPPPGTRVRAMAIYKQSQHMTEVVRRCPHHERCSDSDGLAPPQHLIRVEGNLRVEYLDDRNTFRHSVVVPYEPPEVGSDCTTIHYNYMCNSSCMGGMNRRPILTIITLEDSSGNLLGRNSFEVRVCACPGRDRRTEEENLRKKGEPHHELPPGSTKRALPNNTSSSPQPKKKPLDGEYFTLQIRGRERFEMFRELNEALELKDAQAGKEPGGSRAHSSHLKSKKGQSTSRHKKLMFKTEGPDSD

`CN1CCN(Cc2ccc(-c3cc4ncnc(Nc5ccc(OCc6cccc(F)c6)c(Cl)c5)c4s3)o2)CC1` came in with a liver cell % of control in test [1] of 69.8%. Moreover, the parasite % of control in test [1] is 97% (inactive). For the same compound, the percent of negative control (+Dex) in test [2] is 86.5% (inactive). For the same compound, the z-score in test [2] was -0.395; in test [3] it was 0.455 (inactive); in test [4] it was -0.527 (inactive); in test [7] (setting [8]), 0.235 (inactive); in test [7] (setting [9]), -0.538. In addition, the EGFP object count in test [5] came out at 11.5. In addition, the EGFP/DsRed ratio in test [5] is 0.213 (inactive). Moreover, the fraction signal in test [6] is 0.006 (inactive).
In the case of `CC1(C)CC(n2cnc(-c3ccc(F)cc3)c2-c2ccnc(N)n2)CC(C)(C)N1`, the liver cell % of control in test [1] worked out at 79.9%. In addition, the parasite % of control in test [1] was 131% (inactive). Besides, the percent of negative control (+Dex) in test [2] is 110% (inactive). Further, the z-score in test [2] was 1.77; in test [3] it was 0.485 (inactive); in test [4], 1.82 (inactive); in test [7] (setting [8]), -0.417 (inactive); in test [7] (setting [9]), 0.00971. In test [5], the EGFP object count came to 4. For the same compound, the EGFP/DsRed ratio in test [5] is 0.0677 (inactive). The fraction signal in test [6] is 0.0175 (inactive).
Compound `CCOc1ccc2c(-c3ccnc(Nc4cccc(C(F)(F)F)c4)n3)cnn2n1` registered a liver cell % of control in test [1] of 69.9%. Further, in test [1], the parasite % of control is 174% (inactive). Moreover, in test [2], the percent of negative control (+Dex) was 78% (inactive). The z-score in test [2] was 0; in test [3], 0.335 (inactive); in test [4], -0.613 (inactive); in test [7] (setting [8]), -0.0749 (inactive); in test [7] (setting [9]) it was -0.0737. Further, the EGFP object count in test [5] came out at 10. For the same compound, the EGFP/DsRed ratio in test [5] was 0.229 (inactive). In addition, in test [6], the fraction signal was 0.0035 (inactive).
In test [1], `COc1cc(Nc2ncc(-c3ccccc3)o2)cc(OC)c1` came in with a liver cell % of control of 105%. Further, the parasite % of control in test [1] was 156% (inactive). Further, the percent of negative control (+Dex) in test [2] was 158% (inactive). Moreover, the z-score was 5.51 in test [2]; -1.38 (inactive) in test [3]; 1.77 (inactive) in test [4]; 0.0476 (inactive) in test [7] (setting [8]); -0.415 in test [7] (setting [9]). Besides, the EGFP object count in test [5] was 3.5. Also, in test [5], the EGFP/DsRed ratio is 0.0542 (inactive). Also, in test [6], the fraction signal is 0.0025 (inactive).
In the case of `NCc1ccc(-n2c(-c3nonc3N)nc3cnccc32)cc1`, the liver cell % of control in test [1] is 104%. Moreover, the parasite % of control in test [1] was 162% (inactive). The percent of negative control (+Dex) in test [2] is 58% (inactive). Besides, the z-score was -3.59 in test [2]; -0.655 (inactive) in test [3]; -1.05 (inactive) in test [4]; -0.95 (inactive) in test [7] (setting [8]); -0.216 in test [7] (setting [9]). Also, in test [5], the EGFP object count worked out at 1. The EGFP/DsRed ratio in test [5] was 0.0079 (inactive). Further, in test [6], the fraction signal is 0.003 (inactive).
In turn, `CC(C)(CO)CNC(=O)c1ccc2[nH]c(O)c(N=Nc3ccc(S(N)(=O)=O)cc3)c2c1` had a liver cell % of control in test [1] of 82.1%. In test [1], the parasite % of control is 103% (inactive). Besides, the percent of negative control (+Dex) in test [2] was 93% (inactive). In addition, the z-score in test [2] is -0.01; in test [3], -1.1 (inactive); in test [4], -0.381 (inactive); in test [7] (setting [8]), -0.345 (inactive); in test [7] (setting [9]), -0.442. Also, the EGFP object count in test [5] amounted to 3. The EGFP/DsRed ratio in test [5] was 0.052 (inactive). Besides, in test [6], the fraction signal was -0.004 (inactive).

The record behind these values is PubChem BioAssay.
